Inconclusive results are not listed. The source made the active and inactive calls. Calls come from the whole dose curve; as a rule, active = well fitted inhibition curve with a large enough effect; inconclusive = small, poorly fitted or top-dose-only effect; inactive = flat fitted curve, though single readings scatter.
Key:
[1] = target: Catechol O-methyltransferase (Homo sapiens) (UniProt P21964); test: Confirmatory Screen for Target Class Profiling of Small Molecule Inhibitors of Methyltransferases (AID 1745852); settings: MTase-Glo luminescence, SAH detection, recombinant enzyme; measured here: COMT max response; stronger effect = lower value; for activity change, negative = inhibition: % is set by controls: 0 for no effect and ±100 for the full control effect
Catechol O-methyltransferase (Homo sapiens), sequence (P21964 whole entry, looked up): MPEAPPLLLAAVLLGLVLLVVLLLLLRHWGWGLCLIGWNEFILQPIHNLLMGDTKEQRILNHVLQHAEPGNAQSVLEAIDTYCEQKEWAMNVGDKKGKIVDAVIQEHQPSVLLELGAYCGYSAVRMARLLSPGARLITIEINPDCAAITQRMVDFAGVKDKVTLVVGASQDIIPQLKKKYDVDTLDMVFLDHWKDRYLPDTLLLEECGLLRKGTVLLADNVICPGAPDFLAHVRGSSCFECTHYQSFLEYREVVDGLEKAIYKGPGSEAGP

[2] = target: Guanidinoacetate N-methyltransferase (Homo sapiens) (UniProt Q14353); test: as above; settings: MTase-Glo luminescence, SAH detection, recombinant enzyme; activity change, negative = inhibition: at 57.3 µM (top of the series); series mostly up to 57.3 µM
[3] = target: Nicotinamide N-methyltransferase (Homo sapiens) (UniProt P40261); test: as above; settings: MTase-Glo luminescence, SAH detection, recombinant enzyme; measured here: NNMT max response; stronger effect = lower value
Nicotinamide N-methyltransferase (Homo sapiens), sequence (P40261 whole entry, looked up): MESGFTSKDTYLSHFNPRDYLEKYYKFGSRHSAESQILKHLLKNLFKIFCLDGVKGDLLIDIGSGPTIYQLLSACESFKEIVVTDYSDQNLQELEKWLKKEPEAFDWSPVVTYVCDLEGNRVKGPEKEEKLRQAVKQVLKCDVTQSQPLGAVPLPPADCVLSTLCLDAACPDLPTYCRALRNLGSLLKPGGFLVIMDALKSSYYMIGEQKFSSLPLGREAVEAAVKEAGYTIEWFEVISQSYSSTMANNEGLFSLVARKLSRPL

[4] = target: Phenylethanolamine N-methyltransferase (Homo sapiens) (UniProt P11086); test: as above; settings: MTase-Glo luminescence, SAH detection, recombinant enzyme; measured here: PNMT max response; stronger effect = lower value
Phenylethanolamine N-methyltransferase (Homo sapiens), sequence (P11086 whole entry, looked up): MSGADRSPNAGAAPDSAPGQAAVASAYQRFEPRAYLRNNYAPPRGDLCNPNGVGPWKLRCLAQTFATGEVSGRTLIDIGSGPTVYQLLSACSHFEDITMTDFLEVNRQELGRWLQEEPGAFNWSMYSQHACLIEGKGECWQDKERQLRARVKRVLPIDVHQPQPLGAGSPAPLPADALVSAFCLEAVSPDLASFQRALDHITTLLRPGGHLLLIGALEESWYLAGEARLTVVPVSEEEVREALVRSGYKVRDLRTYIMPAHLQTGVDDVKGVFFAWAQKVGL

[5] = target: Glutathione peroxidase 1 (Homo sapiens) (UniProt P07203); test: Primary qHTS Assay for Inhibitors of Recombinant Selenoprotein Glutathione Peroxidase 1 (GPX1) (AID 1845191); settings: recombinant GPX1, GR-coupled NADPH fluorescence, 15 min; series mostly up to 48.8 µM; note: nearly all actives have a fitted effect of over 65% in size; for activity, negative = inhibition: % is set by controls: 0 for no effect and ±100 for the full control effect
Glutathione peroxidase 1 (Homo sapiens), sequence (P07203 whole entry, looked up): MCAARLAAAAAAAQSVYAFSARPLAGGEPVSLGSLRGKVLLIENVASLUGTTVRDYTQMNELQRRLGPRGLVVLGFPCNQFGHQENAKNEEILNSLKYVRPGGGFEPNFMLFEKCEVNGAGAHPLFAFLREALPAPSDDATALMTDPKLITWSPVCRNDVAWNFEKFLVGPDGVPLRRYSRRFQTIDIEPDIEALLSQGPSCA
Procedure, shortened: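 10 nM GPX1 + cpd, 30 min RT; start w/ 1 mM GSH, 0.5 mM cumene hydroperoxide, 0.5 mM NADPH, 100 nM GR, 0.01% BSA; buffer 50 mM Tris-HCl pH 7.5, 2 mM EDTA, 150 mM NaCl; Fl 340/450, 0 & 15 min.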

[6] = target: Phospholipid hydroperoxide glutathione peroxidase GPX4 (Homo sapiens) (UniProt P36969); test: Primary qHTS Assay for Inhibitors of Recombinant Selenoprotein Glutathione Peroxidase 4 (GPX4) (AID 1845192); settings: recombinant GPX4, GR-coupled NADPH fluorescence, 15 min; series mostly up to 50 µM; note: nearly all actives have a fitted effect of over 65% in size; for activity change, negative = inhibition: % is set by controls: 0 for no effect and ±100 for the full control effect
Phospholipid hydroperoxide glutathione peroxidase GPX4 (Homo sapiens), sequence (P36969 whole entry, looked up): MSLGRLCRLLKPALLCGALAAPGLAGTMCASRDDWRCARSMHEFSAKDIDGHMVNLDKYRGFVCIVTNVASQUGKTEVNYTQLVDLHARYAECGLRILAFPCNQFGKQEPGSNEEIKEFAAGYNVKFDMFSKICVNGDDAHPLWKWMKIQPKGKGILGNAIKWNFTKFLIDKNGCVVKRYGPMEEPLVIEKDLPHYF
Procedure, shortened: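 NADPH consumption, followed by fluorescence at 340/450 nm between 0 and 15 min, reports GPX4 activity via coupled glutathione reductase (100 nM). Enzyme 200 nM was pre-exposed to compound 30 min; 0.5 mM cumene hydroperoxide and 1 mM GSH served as substrates.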

Compound: Cn1cc(-c2cnn3c(N)c(Br)c([C@H]4CCCNC4)nc23)cn1
- activity [1]: -1.78%
- activity change, negative = inhibition [2]: 2.57%
- activity [3]: -6.14%
- activity [4]: -78.4%
- Potency [5]: inactive
- Potency [6]: inactive

Compound: COc1cc(OC)c(NC(=O)Nc2cc(C)on2)cc1Cl
- Potency [5]: inactive
- Potency [6]: inactive

Compound: O=c1c(O)c(-c2ccc(O)c(O)c2)oc2cc(O)ccc12
- Potency [5]: inactive

Compound: COC1=C(OC)C(=O)C(CC=C(C)CCC=C(C)CCC=C(C)CCC=C(C)CCC=C(C)CCC=C(C)CCC=C(C)CCC=C(C)CCC=C(C)CCC=C(C)C)=C(C)C1=O
- activity, negative = inhibition [5]: 1.94% [at 4.49 µM] (inactive)
- outcome [6]: inactive [at 4.52 µM]

Reference: PubChem BioAssay (NCATS)
